Hits are enriched below; roughly 6.2% of the tested compounds scored in any of these assays.
ATXN2 expr inh = ATXN2 expression inhibition. 0.72% of 360,000 active. Potency, µM (highest dose often 57 µM), for the others: top-dose activity change, negative = inhibition, hits mostly inhibitors. AID 1745845. HEK-293 ATXN2-luciferase reporter, luminescence, 24 h; also: % is scaled to controls: 0 for no effect and ±100 for the full control effect; nearly all actives have a fitted effect of over 55% in size
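qHTS (up to 57 uM final) was run with 24 h compound exposure of reporter cells at 37 °C. Each well was multiplexed: SteadyGlo luminescence measured ATXN2-luciferase expression after a fluorogenic Gly-Phe-AFC viability readout (25 uM final).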
ATXN viability = viability counter-screen for ATXN expression inhibitors. Potency, µM (titrated, usually from 56.7 µM), usual class: cytotoxic. 0.49% of 400,000 active. S2 cells (HEK-293 line with an ATXN2-luciferase reporter) viability, CellTiter-Fluor protease fluorescence, 24 h; also: nearly all actives have a fitted effect of over 40% in size
HT1080 IDH1KD tx = kills HT-1080 cells with IDH1 knockdown. HT-1080 IDH1 knockdown viability, ATP luminescence, 48 h. Potency, µM (highest dose often 46.1 µM), for the others: at the highest dose activity, negative = toxicity, usual class: cytotoxic. 2% of 360,000 active. AID 686971;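 also: 0% = DMSO wells and -100% = cell-free medium wells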
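Viability of IDH1-knockdown HT-1080 fibrosarcoma cells was assessed by CellTiter-Glo after 48 h at 37 °C with titrated compound; concentration-effect curves were classified by fit quality and response size.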
KB-3-1 tox = kills parental KB-3-1 adenocarcinoma cells; Potency, µM (doses to about 46.1 µM), hits mostly cytotoxic; 1.4% of 400,000 active; KB-3-1 viability, CellTiter-Glo ATP luminescence, 72 h; AID 1347075; also: % is scaled to controls: 0 for no effect and ±100 for the full control effect; nearly all actives have a fitted effect of over 60% in size
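Cytotoxicity in the drug-sensitive parental line KB-3-1 was scored as loss of CellTiter-Glo luminescence following 72 h incubation with compound. Values come from curve fitting of normalized concentration-response data.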
KB-V1 MDR tox = KB-V1 MDR subline cytotoxicity. KB-V1 MDR cells viability, CellTiter-Glo, 72 h. Potency, µM (doses to about 46.1 µM), most hits filed as cytotoxic. 3.4% of 400,000 active. AID 1347076; also: % is scaled to controls: 0 for no effect and ±100 for the full control effect; nearly all actives have a fitted effect of over 60% in size
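Drug-selected KB-V1 cells, grown in DMEM lacking phenol red with 10% FBS, receive compound titrations; after three days at 37 degrees C, surviving cell ATP is quantified by CellTiter-Glo luminescence and responses normalized and curve-fitted.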
HT1080-NT tox = kills 2HG-producing HT-1080-NT fibrosarcoma cells; HT-1080-NT fibrosarcoma viability, CellTiter-Glo ATP luminescence, 48 h; Potency, µM (series often up to 46.1 µM), for inactives: at the top dose activity, negative = less viability, most hits filed as cytotoxic; 1.6% of 360,000 active;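 also: NT is the 2HG producing partner of a matched IDH1 knockdown line; 0% = DMSO-treated cells and -100% = media-only wells without cells; nearly all actives have a fitted effect of over 55% in size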
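Toxicity toward the 2HG-producing NT line was scored as %Activity, normalised to DMSO and no-cell wells, from CellTiter-Glo luminescence after 48 hours' treatment.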
* hit, by the source's call; i = inactive; ? = inconclusive; nt = no result given; ! = not confirmed by another sample; [ ] = dose if it differs, or a comment. Calls follow the shape of the dose curve; as a rule, active = well fitted curve in the direction sought with a large enough effect; inconclusive = small, poorly fitted or top-dose-only effect, or another doubt; inactive = no such curve, though single readings can be large; an effect the other way counts as inactive or inconclusive. Potency is read from the fitted curve at half-maximal effect.

SMILES	ATXN2 expr inh	ATXN viability	HT1080 IDH1KD tx	KB-3-1 tox	KB-V1 MDR tox	HT1080-NT tox
CC(=O)Nc1ccc(N2C(=O)CSC2c2c(F)cccc2Cl)cc1 (centres undefined)	nt	nt	-11.5%	?	i	-4.8%
Cc1ccc(CSCCNC(=O)c2cccc([N+](=O)[O-])c2)cc1	-7.0%	i	-2.2%	i	18.4µM*	-1.2%
COc1ccccc1CNc1nc(Nc2cccc(-c3cnco3)c2)c2sccc2n1	0.0%	20µM*	nt	?	i	nt
Cc1ccc(N(Cc2cccs2)C(=O)c2ccc(Br)o2)cc1	nt	nt	nt	i	i	nt
CC(C)[C@@H]1CC[C@@H](C)CC1=O	1.7%	i	nt	nt	nt	nt
COc1ccc(C(=O)N2c3ccccc3C=CC2C#N)cc1 (centres undefined)	-12.8%[11.3 µM]	i	-20.3%	i	i	-28.5%
O=C(/C=C/c1ccccc1[N+](=O)[O-])OCC(=O)c1ccccc1	4.1%	i	6.2%	i	i	6.1%
COc1ccc2[nH]c3nc(SCc4nnc(-c5ccc(C)cc5)o4)nnc3c2c1	20µM*	nt	?	?	?	?
Cc1ccc(-c2nnc3ccc(SCC(=O)N4CCCc5ccccc54)nn23)cc1	?	8.91µM*	?	i	16.4µM*	-23.6%
CC(C)(CO)NCc1c(OCc2ccc(Cl)cc2)ccc2ccccc12	?	?	?	23.1µM*	i	?
O=S(=O)(c1ccccc1)N1CCC(n2cnc3ccccc32)CC1	-10.6%	i	-1.1%	i	?	6.2%
O=C(CCSc1ccc(Cl)cc1)N1CCN(S(=O)(=O)c2ccccc2)CC1	-15.1%	i	-10.7%	i	20.6µM*	-8.4%
COc1ccccc1N1CCN(C(=O)c2cccc(S(=O)(=O)N3c4ccccc4CC3C)c2)CC1 (centres undefined)	?	?	?	i	3.66µM*	?
O=C(Cn1c(-c2cccs2)cc2cc(Cl)ccc21)N1CCN(c2ccccc2)CC1	1.1%	i	nt	i	i	nt
CCOc1cc(CNc2ccc(N3CCCC3)cc2)cc(Cl)c1OC	-17.7%	?	?	?	?	?
O=C(COc1ccc(-n2ccnc2)cc1)Nc1cccc(Cl)c1	-23.1%	?	-21.4%	?	5.8µM*	0.0%
COC1=C(OC)C(=O)C(Sc2ccc3ccccc3c2)=CC1=O	?	nt	16.4µM*	?	2.59µM*	?
Cc1nn(-c2ccc(F)cc2)c(-n2cccc2)c1C(=O)N1CCN(c2ccccc2F)CC1	-12.5%	i	nt	?	10.3µM*	nt
COc1ccc(OC)c(Nc2cc(C)nc3nc(C)nn23)c1	-2.1%	i	-20.9%	7.31µM*	20.6µM*	-10.5%
COc1ccc(-c2nc3cc(C(C)C)ccc3o2)cc1NC(=O)c1ccccc1[N+](=O)[O-]	96.7%	?	nt	?	i	nt
COc1ccc(CNc2ncnc3cc(Cl)ccc23)cc1	?	i	-27.6%	?	20.6µM*	-26.4%
COc1cc(C(=O)Nc2ccc(NC(=O)c3ccc(Br)cc3)cc2)cc(OC)c1OC	5.9%	i	nt	i	i	nt
Cn1cc(-c2cc3n(n2)CCC(=O)N3CCCC(=O)Nc2ccccc2F)c2ccccc21	-18.1%	i	nt	i	i	nt
c1cncc(-c2nc(N3CCCCCC3)c3ccccc3n2)c1	-22.0%	i	-13.1%	i	4.11µM*	-7.9%
CCOc1ccccc1Nc1nnc(SCC(=O)Nc2nc(-c3ccc(OC)cc3)cs2)s1	-9.8%[11.3 µM]	i	9.4%	i	i	-5.4%
SMILES	ATXN2 expr inh	ATXN viability	HT1080 IDH1KD tx	KB-3-1 tox	KB-V1 MDR tox	HT1080-NT tox
CC(C)c1ccc(-n2c(-c3ccccc3)c[n+]3c2CCc2ccccc2-3)cc1	?	?	7.31µM*	2.59µM*	i	8.2µM*
Cc1cccc(-n2ncc3c(Nc4c(C)n(C)n(-c5ccccc5)c4=O)ncnc32)c1	1.9%	i	-10.3%	i	20.6µM*	-0.4%
O=C(CSc1nc2ccc(Cl)cc2[nH]1)c1ccc2c(c1)OCO2	18.6%	i	8.4%	i	i	1.3%
O=c1[nH]c(=O)n([C@H]2C[C@H](O)[C@@H](CO)O2)cc1F	7.94µM*!	?	0.731µM*	?	?	0.461µM*
O=C(NCCc1nnc2n1CCN(Cc1ccc3c(c1)CCO3)CC2)c1ccco1	nt	i	nt	nt	nt	nt
COC(=O)c1cc(Cl)ccc1NC(=O)CSc1ncc(S(=O)(=O)c2ccc(Br)cc2)c(=O)[nH]1	-4.3%	i	nt	i	?	nt
Cc1cccc(-n2c(C)cc(C=C3C(=O)c4ccccc4C3=O)c2C)c1	84.0%	i	3.6%	i	?	-2.8%
N#C/C(=C\C1CC=CCC1)c1nc2ccccc2[nH]1 (centres undefined)	-3.2%	i	?	?	13µM*	?
CCCCn1c(SCC(=O)Nc2nnc(CC)s2)nc2ccccc2c1=O	9.5%	i	2.7%	i	?	2.6%
COC(=O)c1ccc2c(=O)n(CC3CCCO3)c(SCC(=O)Nc3ccccc3OC)nc2c1 (centres undefined)	29.6%	?	2.9%	i	3.26µM*	3.1%
COc1ccc(CCNC(=O)c2c(C)nn(-c3ccc(F)cc3)c2-n2cccc2)c(OC)c1OC	?	nt	nt	?	11.6µM*	nt
Cc1csc(CN(C)C(=O)c2sc3ncnc(NCC4CCCO4)c3c2C)n1 (centres undefined)	nt	i	nt	nt	nt	nt
CC(=O)c1cccc(NC(=O)C2Cc3c(-c4ccccc4)ccnc3O2)c1 (centres undefined)	-22.6%	?	-29.5%	i	i	-14.2%
CC(C)(C)OC(=O)N[C@H]1CCCCCC=C[C@@H]2C[C@@]2(C(=O)NS(=O)(=O)C2CC2)NC(=O)[C@@H]2C[C@@H](OC(=O)N3Cc4cccc(F)c4C3)CN2C1=O	1.7%	nt	nt	nt	nt	nt
Cc1ccc(C(C)OC(=O)C2(C)CCC(C(=O)O)C2(C)C)cc1 (centres undefined)	14.0%	i	nt	nt	nt	nt
COc1ccc(NCC(=O)N/N=C/c2c(C)nn(Cc3ccccc3)c2Cl)cc1	-0.7%	i	10.7%	i	11.6µM*	6.0%
